Results taken from PubChem BioAssay (Tox21).
Active and inactive are the calls of the source. Unless noted, calls come from the whole dose curve; as a rule, active = well fitted curve in the direction sought with a large enough effect in the repeat runs; inconclusive = weak or mixed curves; inactive = no such curve, though single readings can be large; an effect the other way counts as inactive or inconclusive.

How the values were obtained:
[1] = qHTS assay to test for compound auto fluorescence at 535 nm (green) in HEK293 cells (AID 720680)
[2] = qHTS assay to test for compound auto fluorescence at 460 nm (blue) in HEK293 cell free culture (AID 720681)
Procedure, shortened: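 Blue fluorescence (Ex 405/Em 460 nm, triamterene-equivalent) was read immediately after pin transfer of compound or DMSO into medium (DMEM, 10% FBS) without cells.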

[3] = qHTS assay to test for compound auto fluorescence at 590 nm (red) in HEK293 cell free culture (AID 720683)
Procedure, shortened: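 Red-channel autofluorescence of compounds in culture medium (DMEM, 10% FBS), no cells, measured at 540/590 nm. Rose Bengal sodium is the reference fluorophore for equivalence.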

[4] = qHTS assay to test for compound auto fluorescence at 590 nm (red) in HepG2 cell free culture (AID 720684)
Procedure, shortened: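 No cells present: MEM + 10% FBS only. Compound pinned in, red label read (540/590 nm). Activity = fluorescence equivalent to Rose Bengal sodium.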

[5] = qHTS assay to test for compound auto fluorescence at 460 nm (blue) in HepG2 cell free culture (AID 720685)
Procedure, shortened: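 Cell-free plates of MEM plus 10% FBS received 23 nL compound or DMSO vehicle; blue-channel (405/460 nm) intensity scored against triamterene as reference fluorophore.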

[6] = qHTS assay to test for compound auto fluorescence at 535 nm (green) in HepG2 cell free culture (AID 720686)
[7] = qHTS assay to test for compound auto fluorescence at 460 nm (blue) in HepG2 cells (AID 720687)
Procedure, shortened: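 Blue-channel autofluorescence (Ex/Em 405/460 nm, triamterene-equivalent) was measured after 1 hr compound exposure at 37 C, 5% CO2. Cells were HepG2, plated overnight at 37 C in MEM plus 10% FBS.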

[8] = target: Glucocorticoid receptor (Homo sapiens) (UniProt P04150); test: qHTS assay to identify small molecule agonists of the glucocorticoid receptor (GR) signaling pathway (AID 720691; active = well fitted activation curve with a large enough effect in the signal ratio in the repeat runs, not every such curve was filed as active; inconclusive = weak or mixed curves, or effect the other way; inactive = no such curve, though single readings can be large or run the other way; the % refers to the signal ratio; note: potency is the fitted concentration of half-maximal effect)
Chain of Glucocorticoid receptor (Homo sapiens) (P04150 whole entry, looked up): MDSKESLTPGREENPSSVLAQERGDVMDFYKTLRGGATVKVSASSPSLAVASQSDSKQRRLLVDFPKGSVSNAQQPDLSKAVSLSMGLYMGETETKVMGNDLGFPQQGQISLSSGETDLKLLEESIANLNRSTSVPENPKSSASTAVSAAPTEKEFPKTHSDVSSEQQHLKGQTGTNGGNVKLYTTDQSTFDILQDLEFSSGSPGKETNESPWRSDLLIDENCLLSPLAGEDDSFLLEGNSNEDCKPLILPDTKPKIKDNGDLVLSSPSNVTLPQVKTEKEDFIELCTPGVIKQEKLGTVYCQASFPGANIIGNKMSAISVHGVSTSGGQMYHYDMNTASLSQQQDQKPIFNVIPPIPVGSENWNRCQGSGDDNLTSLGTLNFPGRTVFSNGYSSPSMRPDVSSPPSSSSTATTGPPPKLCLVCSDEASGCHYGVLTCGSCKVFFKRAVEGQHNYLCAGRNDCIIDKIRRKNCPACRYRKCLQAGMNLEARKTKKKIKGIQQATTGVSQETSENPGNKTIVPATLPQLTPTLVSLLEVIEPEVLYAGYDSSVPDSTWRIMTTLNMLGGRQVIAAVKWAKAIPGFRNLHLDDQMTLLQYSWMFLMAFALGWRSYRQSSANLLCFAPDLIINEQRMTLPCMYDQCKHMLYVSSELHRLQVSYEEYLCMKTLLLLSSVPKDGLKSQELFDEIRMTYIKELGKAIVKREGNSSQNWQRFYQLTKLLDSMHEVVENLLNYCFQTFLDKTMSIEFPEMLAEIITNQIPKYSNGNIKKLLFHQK
Procedure, shortened: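 A HeLa cervical cancer line expressing GR and a glucocorticoid response element-driven beta-lactamase gene is treated with compounds for 18 h; LiveBLAzer B/G FRET substrate is then applied and fluorescence read.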

[9] = qHTS assay to identify small molecule antagonists of the glucocorticoid receptor (GR) signaling pathway - cell viability counter screen (AID 720693); note: nearly all actives have a fitted effect of over 55% in size
[10] = qHTS assay for identifying genotoxic compounds that show differential cytotoxicity against isogenic chicken DT40 cell lines with known DNA damage response pathways - wild type cell line (AID 743012); note: nearly all actives have a fitted effect of over 60% in size; note: potency is the fitted concentration of half-maximal effect
Procedure, shortened: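 300 wt DT40 cells/well; cpd (DMSO) pintool-transferred after ~0.5 h at 37 C/5% CO2; 40 h incubation; CellTiter-Glo added, 30 min RT; luminescence read.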

[11] = qHTS assay for identifying genotoxic compounds that show differential cytotoxicity against isogenic chicken DT40 cell lines with known DNA damage response pathways - Rev3 mutant cell line (AID 743014); note: nearly all actives have a fitted effect of over 55% in size; note: potency is the fitted concentration of half-maximal effect
[12] = qHTS assay for identifying genotoxic compounds that show differential cytotoxicity against isogenic chicken DT40 cell lines with known DNA damage response pathways - Rad54/Ku70 mutant cell line (AID 743015); note: nearly all actives have a fitted effect of over 60% in size; note: potency is the fitted concentration of half-maximal effect
[13] = qHTS assay to identify small molecule antagonists of the androgen receptor (AR) signaling pathway - cell viability counter screen (AID 743033; note: nearly all actives have a fitted effect of over 45% in size)
[14] = qHTS assay to identify small molecule antagonists of the androgen receptor (AR) signaling pathway using the MDA cell line - cell viability counter screen (AID 743041; note: nearly all actives have a fitted effect of over 45% in size)
Procedure, shortened: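 Using the breast carcinoma line MDA-kb2 AR-luc, test chemicals were co-incubated with R1881 for 16 h; CellTiter-Fluor reagent, added at 15.5 h, provided a fluorescence measure of live cells.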

[15] = qHTS assay to identify small molecule antagonists of the thyroid receptor (TR) signaling pathway - cell viability counter screen (AID 743064); note: nearly all actives have a fitted effect of over 50% in size; note: potency is the fitted concentration of half-maximal effect
Procedure, shortened: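 Compounds were tested on GH3.TRE-Luc cells in the presence of T3 at 1 nM final. Following 23.5 h at 37 °C, cell viability was quantified by CellTiter-Fluor.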

[16] = target: Glucocorticoid receptor (Homo sapiens) (UniProt P04150); test: qHTS assay to identify small molecule antagonists of the glucocorticoid receptor (GR) signaling pathway (AID 720692; active = well fitted inhibition curve with a large enough effect in the signal ratio in the repeat runs, not every such curve was filed as active; inconclusive = weak or mixed curves, or effect the other way; inactive = no such curve, though single readings can be large or run the other way; the % refers to the signal ratio; note: potency is the fitted concentration of half-maximal effect)
Procedure, shortened: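 GRE-bla HeLa line, dex-stimulated (5 nM final). Compound exposure 18 h, 37 C. Beta-lactamase FRET read after 2 h RT substrate.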

[17] = target: Androgen receptor (Homo sapiens) (UniProt P10275); test: qHTS assay to identify small molecule agonists of the androgen receptor (AR) signaling pathway using the MDA cell line (AID 743040; note: nearly all actives have a fitted effect of over 20% in size; note: potency is the fitted concentration of half-maximal effect)
Chain of Androgen receptor (Homo sapiens) (P10275 whole entry, looked up): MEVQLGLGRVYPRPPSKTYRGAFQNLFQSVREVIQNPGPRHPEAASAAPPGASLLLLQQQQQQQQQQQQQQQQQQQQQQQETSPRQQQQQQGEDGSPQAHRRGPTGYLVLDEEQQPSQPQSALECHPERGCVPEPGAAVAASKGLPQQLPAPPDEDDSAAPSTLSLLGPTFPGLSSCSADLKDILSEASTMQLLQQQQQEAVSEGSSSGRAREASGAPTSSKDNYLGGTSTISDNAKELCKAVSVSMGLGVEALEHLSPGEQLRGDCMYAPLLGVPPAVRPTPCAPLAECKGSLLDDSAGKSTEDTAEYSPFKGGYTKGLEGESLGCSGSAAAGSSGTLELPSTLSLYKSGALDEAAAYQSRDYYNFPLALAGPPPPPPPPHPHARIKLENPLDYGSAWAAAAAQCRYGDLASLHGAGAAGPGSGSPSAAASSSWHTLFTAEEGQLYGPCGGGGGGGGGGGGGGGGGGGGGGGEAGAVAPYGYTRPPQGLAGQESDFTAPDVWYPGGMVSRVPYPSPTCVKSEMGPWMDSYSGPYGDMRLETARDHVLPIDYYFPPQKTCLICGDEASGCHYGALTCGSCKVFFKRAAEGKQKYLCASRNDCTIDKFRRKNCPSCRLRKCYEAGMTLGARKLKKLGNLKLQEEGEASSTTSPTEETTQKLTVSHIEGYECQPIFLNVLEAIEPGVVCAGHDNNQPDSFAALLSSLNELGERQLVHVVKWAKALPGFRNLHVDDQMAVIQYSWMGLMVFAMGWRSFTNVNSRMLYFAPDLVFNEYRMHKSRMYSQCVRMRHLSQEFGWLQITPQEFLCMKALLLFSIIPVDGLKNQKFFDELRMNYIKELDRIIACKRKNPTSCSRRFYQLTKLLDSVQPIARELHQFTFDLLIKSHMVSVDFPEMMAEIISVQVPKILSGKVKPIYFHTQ
Procedure, shortened: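 Stable MMTV-luciferase reporter in MDA-kb2 cells; note the promoter carries GR as well as AR response elements. 16 h compound treatment, 37C, 0% CO2; ONE-Glo luminescence endpoint.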

[18] = target: Androgen receptor (Homo sapiens) (UniProt P10275); test: qHTS assay to identify small molecule antagonists of the androgen receptor (AR) signaling pathway (AID 743035; active = well fitted inhibition curve with a large enough effect in the signal ratio in the repeat runs, not every such curve was filed as active; inconclusive = weak or mixed curves, or effect the other way; inactive = no such curve, though single readings can be large or run the other way; the % refers to the signal ratio)
Procedure, shortened: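 In this cell-based reporter screen, compounds were tested in concentration series against R1881-activated HEK293 cells expressing beta-lactamase under UAS control; after 16 h at 37C, FRET substrate was added and fluorescence read 2 h later.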
% is set by controls: 0 for no effect and ±100 for the full control effect.

COc1cc2ncnc(Nc3ccc(F)c(Cl)c3)c2cc1OCCCN1CCOCC1
active: Potency [10] 26.6 µM | Potency [11] 26.6 µM | Potency [12] 21.1 µM | Potency [15] 10.6 µM
inactive: outcome [1] | Potency [2] | outcome [3] | outcome [4] | Potency [5] | outcome [6] | Potency [7] | Potency [8] | Potency [9] | Potency [13] | Potency [14]

CCC(C)(C)C1CCC(O)CC1 (stereo not given)
inactive: outcome [1] | Potency [2] | outcome [3] | outcome [4] | Potency [5] | outcome [6] | Potency [7] | Potency [9] | Potency [10] | Potency [11] | Potency [13] | Potency [14]

CCCCN(CCCC)CCCOC(=O)c1ccc(N)cc1
inactive: fluorescence, % of fluorescein [1] 0.0466% [at 18.6 µM] | fluorescence, % of fluorescent control [2] -0.0006% [at 18.6 µM] | fluorescence, % of fluorescent control [3] 0.0804% [at 18.6 µM] | fluorescence, % of Rose Bengal [4] 0.0643% [at 18.6 µM] | fluorescence, % of fluorescent control [5] 0.138% [at 18.6 µM] | fluorescence, % of fluorescein control [6] -0.0572% [at 18.6 µM] | fluorescence, % of fluorescent control [7] -0.0696% [at 18.6 µM] | Potency [8] | Potency [16] | Potency [9] | Potency [13] | Potency [14] | Potency [15]
active: Potency [10] 4.52 µM | Potency [11] 2.27 µM | Potency [12] 4.52 µM

CC1(C)C(=O)N(Br)C(=O)N1Cl
active: Potency [10] 61.1 µM | Potency [11] 61.1 µM
inactive: outcome [1] | Potency [2] | outcome [3] | outcome [4] | Potency [5] | outcome [6] | Potency [7] | Potency [9] | Potency [13] | Potency [14] | Potency [15]

C1COCO1
inactive: outcome [1] | Potency [2] | outcome [3] | outcome [4] | Potency [5] | outcome [6] | Potency [7] | Potency [8] | Potency [16] | Potency [9] | Potency [10] | Potency [11] | Potency [13] | Potency [14] | Potency [15]

CC(=O)Nc1ccccc1C
inactive: outcome [1] | Potency [2] | outcome [3] | outcome [4] | Potency [5] | Potency [7] | Potency [8] | Potency [16] | Potency [9] | Potency [10] | Potency [11] | Potency [12] | Potency [13] | Potency [14] | Potency [15]

CC1(C)O[C@@H]2C[C@H]3[C@@H]4CCC5=CC(=O)C=C[C@]5(C)[C@H]4[C@@H](O)C[C@]3(C)[C@]2(C(=O)CO)O1
inactive: outcome [1] | Potency [2] | outcome [3] | outcome [4] | Potency [5] | outcome [6] | Potency [7] | Potency [9] | Potency [12] | Potency [13] | Potency [14] | Potency [15]
active: Potency [8] 0.0301 µM [inconclusive]

Cc1ccccc1N1C(=O)c2cc(S(N)(=O)=O)c(Cl)cc2NC1C (stereo not given)
inactive: outcome [1] | Potency [2] | outcome [3] | outcome [4] | Potency [5] | outcome [6] | Potency [7] | Potency [8] | Potency [16] | Potency [9] | Potency [10] | Potency [11] | Potency [12] | Potency [13] | Potency [14] | Potency [15]

Cc1nc2ccccc2s1
inactive: outcome [1] | Potency [2] | outcome [3] | outcome [4] | Potency [5] | outcome [6] | Potency [7] | Potency [8] | Potency [16] | Potency [9] | Potency [10] | Potency [11] | Potency [12] | Potency [13] | Potency [14] | Potency [15]

CCCCCCCCCCOS(=O)(=O)O
inactive: outcome [1] | Potency [2] | outcome [3] | outcome [4] | Potency [5] | outcome [6] | Potency [7] | Potency [9] | Potency [10] | Potency [11] | Potency [12] | Potency [13] | Potency [14] | Potency [15]

CCOC(=O)[C@@H](C)Oc1ccc(Oc2nc3ccc(Cl)cc3o2)cc1
active: Potency [10] 68.6 µM | Potency [12] 61.1 µM
inactive: outcome [1] | Potency [2] | outcome [3] | outcome [4] | Potency [5] | outcome [6] | Potency [7] | Potency [8] | Potency [9] | Potency [13] | Potency [17] | Potency [14] | Potency [15]

O=C(Nc1ccc([N+](=O)[O-])cc1)Nc1ccc([N+](=O)[O-])cc1
active: Potency [10] 10.6 µM | Potency [11] 10.6 µM | Potency [12] 11.9 µM
inactive: outcome [1] | Potency [2] | outcome [3] | outcome [4] | Potency [5] | outcome [6] | Potency [7] | Potency [8] | Potency [9] | Potency [14]

O=C1NCCN1
inactive: outcome [1] | Potency [2] | outcome [3] | outcome [4] | Potency [5] | Potency [7] | Potency [8] | Potency [16] | Potency [9] | Potency [10] | Potency [12] | Potency [13] | Potency [14] | Potency [15]

ON(Cc1ccccc1)Cc1ccccc1
inactive: outcome [1] | Potency [2] | outcome [3] | outcome [4] | Potency [5] | outcome [6] | Potency [7] | Potency [8] | Potency [10] | Potency [11] | Potency [12] | Potency [13] | Potency [18] | Potency [14] | Potency [15]

Nc1ccc(C(=O)OCCCOC(=O)c2ccc(N)cc2)cc1
inactive: outcome [1] | Potency [2] | outcome [3] | outcome [4] | Potency [5] | Potency [7] | Potency [8] | Potency [16] | Potency [9] | Potency [13] | Potency [14] | Potency [15]

CSc1ccc(Oc2ccc(S(N)(=O)=O)cc2CN(C)C)cc1C
active: Potency [10] 24.3 µM | Potency [11] 27.3 µM | Potency [12] 61.1 µM | Potency [15] 54.5 µM
inactive: outcome [1] | Potency [2] | outcome [3] | outcome [4] | Potency [5] | outcome [6] | Potency [7] | Potency [8] | Potency [16] | Potency [9] | Potency [14]

CCCCCCCCCOC(C)=O
inactive: outcome [1] | Potency [2] | outcome [3] | outcome [4] | Potency [5] | outcome [6] | Potency [7] | Potency [8] | Potency [16] | Potency [9] | Potency [10] | Potency [11] | Potency [13] | Potency [14] | Potency [15]

Cc1cc(OI)c(C(C)C)cc1-c1cc(C(C)C)c(OI)cc1C
inactive: outcome [1] | Potency [2] | outcome [3] | outcome [4] | Potency [5] | outcome [6] | Potency [7] | Potency [8] | Potency [9] | Potency [10] | Potency [11] | Potency [12] | Potency [13] | Potency [14] | Potency [15]

COCc1c(C(C)C)nc(C(C)C)c(/C=C/[C@@H](O)C[C@@H](O)CC(=O)O)c1-c1ccc(F)cc1
inactive: outcome [1] | Potency [2] | outcome [3] | outcome [4] | Potency [5] | outcome [6] | Potency [7] | Potency [14] | Potency [15]
active: Potency [16] 3.38 µM | Potency [10] 0.075 µM | Potency [11] 0.0133 µM | Potency [17] 13.3 µM

O=C(/C=C/c1ccccc1)OCCCc1ccccc1
inactive: outcome [1] | Potency [2] | outcome [3] | outcome [4] | Potency [5] | outcome [6] | Potency [7] | Potency [8] | Potency [9] | Potency [10] | Potency [11] | Potency [12] | Potency [13] | Potency [15]

OC/C(Br)=C(\Br)CO
inactive: outcome [1] | Potency [2] | outcome [3] | outcome [4] | Potency [5] | outcome [6] | Potency [7] | Potency [8] | Potency [16] | Potency [9] | Potency [10] | Potency [11] | Potency [12] | Potency [13] | Potency [14] | Potency [15]

CCN(Cc1cccc(S(=O)(=O)O)c1)c1ccc(C(=C2C=CC(=[N+](CC)Cc3cccc(S(=O)(=O)[O-])c3)C=C2)c2ccccc2)cc1
inactive: outcome [1] | Potency [2] | outcome [3] | outcome [4] | Potency [5] | outcome [6] | Potency [7] | Potency [9] | Potency [10] | Potency [11] | Potency [12] | Potency [13] | Potency [14] | Potency [15]

CCOC(=O)c1ccccc1C
inactive: outcome [1] | Potency [2] | outcome [3] | outcome [4] | Potency [5] | outcome [6] | Potency [7] | Potency [8] | Potency [16] | Potency [9] | Potency [13] | Potency [14] | Potency [15]
active: Potency [11] 61.1 µM
